In PubChem BioAssay AID504697 (The Scripps Research Institute Molecular Screening Center, 2011):
Unmarked numbers belong to inactive results. Calls of active or inactive are those of the source.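 How the source made its calls: active means EC50 at or below 10 µM; inactive means EC50 above 10 µM.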

Assay: fluorescence interference artefacts, compound only, dose response, artefact control for cardiac thin filament activator project, biochemical, no RTF in test wells (AID 504697);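 further: emission near 535 nm under roughly 485 nm excitation as for IANBD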
Settings: artifact counterscreen

Compound | EC50
O=[N+]([O-])c1ccc(N2CCCCCC2)c2nonc12 | 1.17 µM (active)
O=C(CN1CCN(c2ccccc2F)CC1)Nc1cccnc1Cl | > 71.5 µM
CC(=O)OCC[N+](C)(C)C | > 71.4 µM [compound-only fluorescence in RTF assay buffer with Ca2+ (no RTF in test wells)]
CN1C(=O)/C(=C/c2ccc(N3CCCCCC3)o2)C(=O)NC1=S | 5 µM (active)
Cc1ccc(-n2c(O)c(/C=C/C=Nc3ccccc3)c(=O)[nH]c2=O)cc1 | 10.6 µM
C/C(=N\N1CCCCC1c1cccnc1)c1c(O)n(C2CCCCC2)c(=S)[nH]c1=O (centres undefined) | 39.3 µM
Cc1cc(N2CCCC2)ccc1C=C(C#N)C#N | 14.4 µM
C=CCN1C(=O)/C(=C/c2ccc(N3CCOCC3)o2)C(=O)NC1=S | 14 µM
O=[N+]([O-])c1ccc(N2CCCC2)c2ncccc12 | 23.5 µM
O=c1[nH]c(=O)n(Cc2ccc(F)cc2)c(O)c1/C=N/Nc1ccccc1 | > 71.5 µM
CCC1(C)OC(c2ccccc2)=C/C(=C/C=C2C(=O)NC(=O)NC2=O)O1 (centres undefined) | 2.73 µM (active)
CNS(=O)(=O)c1ccc(N=Cc2c(O)n(-c3ccccc3)c(=O)[nH]c2=O)cc1 | > 71.5 µM
COc1ccc(OC)c(-n2c(O)c(C=NCCN3CCNCC3)c(=O)[nH]c2=S)c1 | > 71.5 µM
Cc1cc(Cl)nc(N)n1 | > 71.4 µM
